# Results filed as inconclusive are left out. A call without a number means that no potency is given here. Active and inactive are the calls of the source. Calls come from the whole dose curve; as a rule, active = well fitted cell-killing curve with a large enough effect; inconclusive = small, poorly fitted or top-dose-only effect, or effect the other way; inactive = no such curve, though single readings can be large or run the other way.
# Legend:
# [1] = Viability qHTS for spleen associated tyrosine kinase inhibitor (SYKi) naive MV4-11 cells (AID 1963823); note: nearly all actives have a fitted effect of over 40% in size
# Summary of the method: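 Compounds were dispensed acoustically onto plates, MV4-11 cells (SYKi-naive) added at 500 per well, and plates incubated 72 hr at 37 C. CellTiter-Glo was added and luminescence measured after 10 min.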
# [2] = Viability qHTS for spleen associated tyrosine kinase inhibitor (SYKi) drug resistant MV4-11 cells (AID 1963824); note: nearly all actives have a fitted effect of over 35% in size
# Summary of the method: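 SYK inhibitor-resistant MV4-11 AML cells, 500 per well, added to predispensed compounds and incubated 72 hr at 37 C, 5% CO2. Viability measured by CellTiter-Glo luminescence after 10 min at room temperature.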
# Potency is the fitted concentration of half-maximal effect.
SMILES,Potency [1],Potency [2]
O=C1CN=C(c2ccccc2Cl)c2cc(Br)ccc2N1,inactive,inactive
COC[C@@H]1OC(=O)c2coc3c2[C@]1(C)C1=C(C3=O)[C@H]2CC[C@H](O)[C@@]2(C)C[C@@H]1OC(C)=O,8.2 µM (active),6.51 µM (active)
COCC(C(=O)OC1CC2CCC(C1)N2C)c1ccccc1 (stereo not given),inactive,inactive
C=CCN1CC[C@]23c4c5ccc(O)c4O[C@H]2[C@@H](O)CC[C@@]3(O)[C@H]1C5,inactive,inactive
C[C@]12CC[C@H](O)CC1=CC[C@@H]1C2CC[C@]2(C)[C@@H](C3=CC(=O)OC3)CC[C@]12O (stereo not given in full),11.4 µM (active),4.04 µM (active)
C/C=C(\C)C(O)C(C)/C=C(C)/C=C/C/C(C)=C/Cc1nc(OC)c(OC)c(O[C@@H]2O[C@@H](C)[C@H](O)[C@@H](O)[C@H]2O)c1C (stereo not given in full),0.1 µM (active),0.252 µM (active)
CC1N=C(N)OC1c1ccccc1 (stereo not given),inactive,inactive
O=C(N[C@H]1CN2CCC1CC2)c1cc2cccc(Cl)c2s1,14.6 µM (active),20.6 µM (active)
CC(C)(C)[C@]1(O)C[C@@H]2OC(=O)C[C@@]23C(=O)O[C@@H]2OC(=O)[C@@H](O)[C@]213,inactive,
CC(=O)O[C@@H]1[C@H]2CC[C@H]3[C@@](C)(O)[C@@H]4C[C@H](O)C(C)(C)[C@@]4(O)[C@H](O)C[C@@]13C[C@@]2(C)O,inactive,inactive
C[C@@H]1O[C@@H](O[C@H]2CC[C@@]3(C)C(CC[C@@H]4C3CC[C@]3(C)[C@@H](C5=CC(=O)OC5)CC[C@]43O)C2)[C@H](O[C@@H]2O[C@H](CO)[C@@H](O)[C@H](O)[C@H]2O)[C@H](O)[C@H]1O (stereo not given in full),0.343 µM (active),
